This note sets out measurements from PubChem BioAssay (NCI).

What all share (assay): NCI-60 one-dose screen, 48 h (100 = growth as untreated, 0 = no growth, -100 = all killed)
Holding throughout (settings): 10 µM unless noted

Assay [1] relates to SR leukemia.
For assay [2], the system named is RPMI-8226 leukemia.
In assay [3] the test system is OVCAR-8 ovarian.
Assay [4] concerns OVCAR-5 ovarian.
Assay [5] concerns OVCAR-4 ovarian.
For assay [6], the system named is SK-OV-3 ovarian.
Assay [7] concerns IGROV1 ovarian.
The test system of assay [8] is OVCAR-3 ovarian.
Assay [9] relates to HS 578T breast.
Assay [10] concerns NCI/ADR-RES ovarian.
For assay [11], the system named is T-47D breast.
For assay [12], the system named is BT-549 breast.
Assay [13] concerns MDA-MB-435 melanoma.
Assay [14] has as its system SW-620 colon.
Assay [15] relates to MCF7 breast.
The test system of assay [16] is HCT-116 colon.
Assay [17] relates to HCC-2998 colon.
Assay [18] deals with KM12 colon.

The panel holds about 83,000 compounds, 20% with a hit somewhere; the sample as a whole holds those more often.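 How to read the values: 0–100, growth inhibition (40 = 60% inhibited); 0, no net growth; -100 to 0, cell death (-40 = 40% of starting cells died; -100 = all dead).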 A number with no mark means an inactive call. Activity calls are given as the source filed them. The calls were made as follows: active = growth percent below 10; inactive = the rest.

`N=C(N)SCc1c2ccccc2c(CSC(=N)N)c2ccccc12`: the growth is -11.1% (active) in [1]; 46% in [2]; 60.7% in assay [3]; 102% in [4]; 80.6% in assay [5]; 81.4% in assay [6]. The growth in [7] was 80.6%; in assay [8] it was 93.5%; in assay [9], 85.5%; in assay [10] it was 103%; in assay [11], 71.5%; in [12] it was 102%. In addition, the growth in [13] was 74%; in assay [14], 43.1%; in assay [15], 38.3%; in [16], 40.4%; in assay [17], 79.5%; in [18], 59.7%.
Turning to `CON1CCC[C@]2(C)[C@H]3CC[C@@H]4[C@H]5[C@@H](O)C(C)(C)CC[C@]5(CO)CC[C@@]4(C)[C@]3(C)CC[C@H]2C1(C)C`, the growth in assay [1] was 88.4%; in [2] it was 89.1%; in assay [3], 95.2%; in assay [4], 102%; in [5], 100%; in assay [6], 90.1%. In addition, the growth in assay [7] was 103%; in assay [8], 104%; in assay [9], 108%; in [10], 111%; in assay [11] it was 79.8%; in assay [12], 115%. The growth was 94.5% in assay [13]; 98.4% in assay [14]; 98.5% in [15]; 88.6% in assay [16]; 103% in assay [17]; 105% in assay [18].
For `O=S(=O)(Nc1cc(Sc2cccc3cccnc23)c(O)c2ccccc12)c1ccc(F)cc1`, the growth in assay [1] is 4.77% (active); in assay [2], -12.8% (active); in [3] it was 5.74% (active); in assay [4], 38.9%; in assay [5], -99% (active); in [6], 50.8%. The growth in assay [7] is 1.46% (active); in assay [8], -87.6% (active); in [9] it was 50%; in [10], 3.32% (active); in [11], -40.3% (active); in [12], 30.7%. The growth in [13] is 7.68% (active); in [14] it was -69.3% (active); in [15], -53.4% (active); in [16], -88.5% (active); in assay [17], 40%; in [18] it was 16.5%.
Consider `O=C([C@H]1C[C@H]1c1ccc(S(F)(F)(F)(F)F)cc1)N1CCN(c2cc(Cl)ccc2C(F)(F)F)CC1`, for which the growth was 88.1% in assay [1]; 75.8% in assay [2]; 92.2% in assay [3]; 95.3% in assay [4]; 90.7% in assay [5]; 79.1% in [6]. Also, the growth in assay [7] was 73.3%; in assay [8] it was 100%; in assay [9], 91.4%; in assay [10], 95.5%; in [11] it was 74.9%; in [12], 106%. The growth in assay [13] is 102%; in assay [14] it was 95.9%; in [15] it was 89.6%; in [16] it was 60.2%; in assay [17] it was 96.9%; in [18], 82.5%.
Turning to `C=C(C)[C@@H]1CC[C@]2(C(=O)N3CCN(C)CC3)CC[C@]3(C)[C@H](CC[C@@H]4[C@@]5(C)CC(CCCNC(C)=O)(CCCNC(C)=O)[C@H](OC(C)=O)C(C)(C)[C@@H]5CC[C@]43C)[C@@H]12`, the growth in [1] is 76.2%; in [2], 75.5%; in [3], 106%; in assay [4], 102%; in assay [5], 111%; in assay [6], 102%. The growth was 102% in assay [7]; 104% in [8]; 96.6% in assay [9]; 98.7% in [10]; 89.9% in [11]; 104% in assay [12]. Besides, the growth in [13] was 94.4%; in assay [14], 99.2%; in assay [15] it was 89.1%; in assay [16] it was 90.7%; in assay [17], 106%; in assay [18], 107%.
Consider `Cc1cc2nc(C(Cl)Cl)nc(-c3ccc(Cl)cc3)n2n1`, for which the growth was 9.87% (active) in assay [1]; -7.69% (active) in assay [2]; 12.8% in assay [3]; -0.203% (active) in [4]; -19.6% (active) in assay [5]; -6.97% (active) in [6]. In addition, the growth in assay [7] is 5.11% (active); in [8], -26.6% (active); in assay [9], -32% (active); in assay [10], -6.58% (active); in [11], 27.4%; in assay [12], 52.5%. Besides, the growth in [13] is -25.2% (active); in assay [14], -36.6% (active); in [15], 2.98% (active); in [16], -2.01% (active); in assay [17], -77% (active); in assay [18], -27.2% (active).
`COc1cc(-c2nc3occn3c2-c2ccnc(NCCCNS(=O)(=O)c3ccc(O)cc3)n2)ccc1F`: the growth in assay [1] is 74.2%; in assay [2] it was 97%; in assay [3] it was 98.4%; in assay [4], 138%; in assay [5], 129%; in assay [6], 82.4%. For the same compound, the growth in [7] is 97.8%; in [8], 117%; in [9], 93%; in [10], 104%; in assay [11], 84.8%; in assay [12], 116%. Moreover, the growth in assay [13] is 47.7%; in assay [14] it was 115%; in assay [15], 92.1%; in assay [16], 86.1%; in [17], 112%; in [18], 99.8%.
